According to PubChem BioAssay AID651730 (NMMLSC, 2012):
Activity calls are given as the source filed them. No rule for the calls is given here.

Assay: V-ATPase regulators in yeast, S. cerevisiae, pHLuorin, powder sets 2-3, dose response (AID 651730)
Conditions: S. cerevisiae vacuolar pH, pHluorin fluorescence; series mostly up to 100 µM

outcome, inactive:
NS(=O)(=O)c1cccc(C(=O)N2CCN(c3nc4ccc(F)cc4s3)CC2)c1
NC(=O)c1ccc(C(=O)N2CCN(c3nc4ccc(F)cc4s3)CC2)o1
CN(C)S(=O)(=O)c1cccc(C(=O)Nc2ccccc2N2CCOCC2)c1
Cc1cncc(C(=O)N2CCN(c3nc4ccc(F)cc4s3)CC2)n1
Nc1cncc(C(=O)N2CCN(c3nc4ccc(F)cc4s3)CC2)n1
CS(=O)(=O)c1ccc(C(=O)Nc2ccccc2N2CCOCC2)o1
N#Cc1cccc(C(=O)N2CCN(c3nc4ccc(F)cc4s3)CC2)c1
CS(=O)(=O)c1cccc(C(=O)Nc2ccccc2N2CCOCC2)c1
O=C(Nc1ccccc1N1CCOCC1)c1cccc(Cl)n1
O=C(Nc1ccccc1N1CCOCC1)c1ccc(Br)o1
Nc1cncc(C(=O)Nc2ccccc2N2CCOCC2)n1
O=C(c1cc(CO)ccn1)N1CCN(c2nc3ccc(F)cc3s2)CC1
O=C(Nc1ccccc1N1CCOCC1)c1cncc(Cl)n1
O=C(c1cncc(Cl)n1)N1CCN(c2nc3ccc(F)cc3s2)CC1
CS(=O)(=O)Cc1cccc(C(=O)N2CCN(c3nc4ccc(F)cc4s3)CC2)c1
Cc1cccc(C(=O)N2CCN(c3nc4ccc(F)cc4s3)CC2)n1
NC(=O)c1cccc(C(=O)Nc2ccccc2N2CCOCC2)c1
O=C(c1cccc(C(F)(F)F)c1)N1CCN(c2nc3ccc(F)cc3s2)CC1
COCc1ccc(C(=O)N2CCN(c3nc4ccc(F)cc4s3)CC2)o1
O=C(Nc1ccccc1N1CCOCC1)c1cccc(C(F)(F)F)c1
Cc1cccc(C(=O)Nc2ccccc2N2CCOCC2)n1
NS(=O)(=O)c1ccc(C(=O)N2CCN(c3nc4ccc(F)cc4s3)CC2)o1
O=C(c1ccc(Br)o1)N1CCN(c2nc3ccc(F)cc3s2)CC1
NS(=O)(=O)c1cccc(C(=O)Nc2ccccc2N2CCOCC2)c1
CC(C)(C)c1ccc(C(=O)N2CCN(c3nc4ccc(F)cc4s3)CC2)o1
O=C(Nc1ccccc1N1CCOCC1)c1cccc(Br)n1
O=C(Nc1ccccc1N1CCOCC1)c1cc(C(F)(F)F)ccn1
O=C(c1cc(Cl)ccn1)N1CCN(c2nc3ccc(F)cc3s2)CC1
CN(C)Cc1ccc(C(=O)N2CCN(c3nc4ccc(F)cc4s3)CC2)o1
CN(C)Cc1cccc(C(=O)Nc2ccccc2N2CCOCC2)c1
O=C(Nc1ccccc1N1CCOCC1)c1ccc(-c2ccccc2)o1
